Screens as filed in PubChem.
TDP1 cell CPT: qHTS for Inhibitors of human tyrosyl-DNA phosphodiesterase 1 (TDP1): qHTS in cells in presence of CPT; chicken DT40 Tdp1-/-;hTDP1 cells + 20 nM CPT, ATP luminescence, 48 h; Potency, µM (top dose mostly 46.2 µM), inactives show at the top dose activity change, negative = growth inhibition, usual class: inhibitors; 420,000 tested, 12% active; AID 686979, 2013; also: potency is read from the fitted curve at half-maximal effect; nearly all actives have a fitted effect of over 55% in size
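Cell growth measured by CellTiter-Glo luminescence after a minimum 48 h, 37 C compound exposure with 20 nM CPT in Tdp1-knockout DT40 cells stably expressing hTDP1, seeded 400/well; qHTS titration format.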
HT1080 IDH1KD tx: qHTS for induction of synthetic lethality in tumor cells producing 2HG: qHTS for the HT-1080-IDH1KD cell line | HT-1080 IDH1 knockdown viability, ATP luminescence, 48 h | Potency, µM (highest dose often 46.1 µM), without a hit: top-dose activity, negative = toxicity, hits mostly cytotoxic | 360,000 tested, 2% active | AID 686971, 2013;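 also: potency is read from the fitted curve at half-maximal effect; 0% = DMSO wells and -100% = cell-free medium wells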
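Knockdown cells (IDH1KD HT-1080) received compounds 2 h after plating at 750 cells/well and were kept 48 h at 37 °C in 5% FBS RPMI. A CellTiter-Glo luminescence read gave % activity for curve fitting.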
DT40 TDP1 no CPT: qHTS for Inhibitors of human tyrosyl-DNA phosphodiesterase 1 (TDP1): qHTS in cells in absence of CPT; Potency, µM (series often up to 46.2 µM), for inactives: at the highest dose activity change, negative = growth inhibition, usual class: inhibitors; AID 686978, 2013; 420,000 tested, 15% active; DT40 Tdp1-/- hTDP1 cells, no CPT, ATP luminescence, 48 h; also: potency is read from the fitted curve at half-maximal effect; nearly all actives have a fitted effect of over 55% in size
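Compound effects on proliferation are scored in DT40 Tdp1-/-;hTDP1 cells in the absence of CPT. ATP levels (CellTiter-Glo luminescence) are recorded after a ≥48 hr, 37 °C incubation.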
HT1080-NT tox: qHTS for induction of synthetic lethality in tumor cells producing 2HG: qHTS for the HT-1080-NT fibrosarcoma cell line; HT-1080-NT fibrosarcoma viability, CellTiter-Glo ATP luminescence, 48 h; Potency, µM (top dose mostly 46.1 µM), for inactives: top-dose activity, negative = less viability, usual class: cytotoxic; 360,000 tested, 1.6% active; AID 686970, 2013;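 also: NT is the 2HG producing partner of a matched IDH1 knockdown line; potency is read from the fitted curve at half-maximal effect; 0% = DMSO-treated cells and -100% = media-only wells without cells; nearly all actives have a fitted effect of over 55% in size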
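HT-1080-NT; 750 cells/well; 5% FBS RPMI; 48 h compound, 37 degrees C; CellTiter-Glo luminescence; curve fitting and curve-class assignment.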
uPA generation: qHTS for Inhibitors of Cell Surface uPA Generation; cell surface uPA generation assay, qHTS; Potency, µM (titrated, usually from 38.3 µM), without a hit: top-dose activity change, negative = inhibition, usual class: inhibitors; 330,000 tested, 0.31% active; active = well fitted inhibition curve with a large enough effect; inconclusive = small, poorly fitted or top-dose-only effect; inactive = no such curve, though single readings can be large or run the other way; tested in mouse RAW 264.7 cells; also: potency is read from the fitted curve at half-maximal effect; nearly all actives have a fitted effect of over 55% in size
IL1B secr inh: qHTS for Inhibitors of Inflammasome Signaling: IL-1-beta AlphaLISA Primary Screen; THP-1 LPS/ATP IL-1B secretion, AlphaLISA, 16 h; active compounds read low; activity change, % at 57.5 µM; 360,000 tested, 4.7% active; in the data active = activity change below about -50%; inconclusive = mostly about -30% to -49%
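Secreted IL-1B measured by AlphaLISA bead assay after 16 h compound exposure of THP-1 cells; compounds (final up to 57.5 uM) added 1 h before LPS (250 ng/mL) and ATP (1.25 mM) stimulation; lower signal means less secretion.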
Starred values were filed as active, the others as inactive; u = inconclusive; x = not tested or not shown; [ ] = another dose, or the depositor's remark. Sampled rows, rich in hits. Any-hit rate of the full collection: about 19%. Unless noted, calls follow the shape of the dose curve; as a rule, active = well fitted curve in the direction sought with a large enough effect; inconclusive = small, poorly fitted or top-dose-only effect, or another doubt; inactive = no such curve, though single readings can be large; an effect the other way counts as inactive or inconclusive. Unless noted, % is scaled to controls: 0 for no effect and ±100 for the full control effect.

SMILES	TDP1 cell CPT	HT1080 IDH1KD tx	DT40 TDP1 no CPT	HT1080-NT tox	uPA generation	IL1B secr inh
Cc1cccc2c1-c1sc(C(=O)NCCCN3CCN(c4ccccc4F)CC3)cc1CO2	u	x	6.5µM*	x	x	x
CN(C)CC(CCCCC(CN(C)C)C(=O)c1ccccc1)C(=O)c1ccccc1 (configuration not stated)	5.8µM*	u	5.8µM*	u	10µM*	-72*
Cc1ccccc1-c1cc(C(=O)NCC2CC2)nn1CC1CC(c2cccc([N+](=O)[O-])c2)=NO1 (configuration not stated)	u	-14%	16µM*	-11%	2%	-21
CCC1CN(C(=O)NCc2cccc(OC)c2)c2cc(Cl)ccc2O1 (configuration not stated)	15µM*	-6%	u	-2%	-4%	0
O=c1c2cc3c(=O)n(-c4ccccc4O)c(=O)c3cc2c(=O)n1-c1ccccc1O	11%	u	3%	u	-15%	18
O=C(Cc1c[nH]c2ccccc12)N[C@@H](Cc1c[nH]c2ccccc12)C(=O)O	1%	8%	-2%	-2%	4%	13
CCOC(=O)c1c(NC(=O)CSc2nnc(-c3ccc(C)cc3)o2)sc(C(C)=O)c1C	u	3%	-25%	1%	10%	-19
Cc1nn(C)c(C)c1NS(=O)(=O)c1ccc(Cl)cc1	-27%	4%	-27%	6%	-21%	13
Cc1nc(CC(=O)Nc2cccc(C)c2C)cs1	-3%	x	-22%	x	x	x
CCC(=O)N1c2ccc(S(=O)(=O)CCC(=O)N3CCN(c4ccccc4F)CC3)cc2CC1C (configuration not stated)	u	-2%	16µM*	-2%	-4%	-22
CCc1nn(CC(=O)NCCCN(CC)CC)c(=O)c2cc3sc(C)cc3n12	8%	0%	u	21%	0%	u
CC(C)c1onc(C(=O)N2CCN(c3ccccc3)CC2)c1[N+](=O)[O-]	-2%	3%	7%	3%	-3%	-7
COc1ccc(CCNC(=S)Nc2ccccc2)cc1	u	-1%	u	-2%	0%	0
COc1cc(/C=C(\CC(=O)O)c2nc3ccccc3s2)cc(OC)c1O	-16%	-16%	u	-22%	-3%	35
Cc1ccc(S(=O)(=O)N2C[C@H]3n4c(=O)ccc(=O)n4C[C@H](OC(=O)NCC4CCCCC4)[C@@]3(O)C2)cc1	2.6µM*	u	3.7µM*	21µM*	x	-109*
S=C(Nc1ccccc1)Nc1nc2ccccc2n1CCOc1ccc(Br)cc1	-16%	1%	u	5%	4%	2
COc1ncc2nc(-c3ccc(F)cc3)c(=O)n(C3CC3)c2n1	11%	x	46%	x	x	x
CCc1ccc(Nc2ccc(C(N)=O)cc2[N+](=O)[O-])cc1	u	2%	23µM*	-5%	8%	-12
Cc1c(NC(=S)N/N=C/c2ccc(N(C)C)cc2)c(=O)n(-c2ccccc2)n1C	16µM*	-14%	u	-10%	3%	0
CCc1ccccc1NC(=O)Nc1nnc(N2CCCC2)s1	-3%	x	-2%	x	x	x
CC(=O)Nc1cccc(N/C(N)=N/c2nc(C)cc(C)n2)c1	26µM*	-8%	-12%	-13%	-2%	35
CNCCCC1c2ccccc2C=Cc2ccccc21	u	23µM*	23µM*	18µM*	u	0
O=C(CNC(=O)[C@@H]1Cc2ccccc2CN1)Nc1ccc2c(c1)OCCO2	-4%	7%	20%	10%	0%	-7
O=[N+]([O-])c1cccc(N/N=C/c2ccc(N3CCOCC3)cc2)c1	18µM*	u	16µM*	-23%	1%	-63*
COc1ccc(CCNc2nc(SCc3cccc(F)c3)nc3ccccc23)cc1OC	16µM*	x	u	x	x	x
SMILES	TDP1 cell CPT	HT1080 IDH1KD tx	DT40 TDP1 no CPT	HT1080-NT tox	uPA generation	IL1B secr inh
O=Nc1c(O)[nH]c2ccc(Cl)cc12	-19%	-12%	u	-9%	14%	-72*
O=C(Oc1ccc(/C=N/NC(=O)c2ccccc2F)cc1)c1ccccc1	9.2µM*	6%	12µM*	6%	0%	-2
CN1CCN(c2ccc(Nc3ccnc4cc(Cl)ccc34)cc2)CC1	4.6µM*	21µM*	5.8µM*	u	-8%	-90*
CCCSc1nc2cc(C)c(C)cc2n1CC(C)O (configuration not stated)	-3%	1%	-5%	5%	-4%	7
Cc1ccc(S(=O)(=O)N(CC(=O)Nc2cccc(N(C)S(C)(=O)=O)c2)c2ccc(Cl)c(Cl)c2)cc1	21µM*	-24%	23µM*	-12%	-13%	-25
Cc1ccc(-c2cc(-c3ccccc3)nc(N/N=C/c3cccnc3)n2)cc1	29µM*	u	u	u	-29%	-18
CC(C)(C)Nc1nc(Nc2ccc([N+](=O)[O-])cc2)nc(NC(C)(C)C)n1	21µM*	18%	21µM*	-1%	0%	-3
C=C(C)COc1ccc(-c2n[nH]c(C)c2Oc2ccccc2OC)c(O)c1	15µM*	u	u	u	12%	-30
CC1(C(=O)O)CCCN1C(=O)c1cccc(OC(F)(F)F)c1 (configuration not stated)	-15%	4%	-1%	22%	x	23
O=C(NCc1nnc2c3ccccc3c(-c3ccccc3)nn12)c1ccc(Cl)cc1	u	5%	u	-1%	2%	-97*
CCc1cc(=O)oc2c(C)c(OS(C)(=O)=O)ccc12	-10%	-4%	-26%	-1%	0%	-3
CCC(c1nnnn1-c1ccc(OC)cc1)N1CCN(C/C=C/c2ccccc2)CC1 (configuration not stated)	21µM*	-14%	u	-17%	x	u
CCSS(=O)(=O)c1cccc2cccnc12	15µM*	u	u	33µM*	8%	x
Cc1ccc(F)cc1NC(=O)C1CC(=O)N(Cc2ccccc2)C1 (configuration not stated)	3%	5%	-8%	-1%	x	8
